Consider 105 compounds from PubChem BioAssay AID623911 (Vanderbilt High Throughput Screening Facility, 2012).

Hit rate of the full screen: of about 2,100 compounds, about 770 (37%) were called active.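 How the source made its calls: active means by-eye trace score of 1 for enhancers or -1 for inhibitors, so actives lie on both sides (some results past the limit were not filed as active); inactive means score 0, or 3 fluorescent, or 4 baseline rise.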 The list shows a part of the results.

For this assay, the target named is G protein-activated inward rectifier potassium channel 2 (Homo sapiens) + G protein-activated inward rectifier potassium channel 1 (Homo sapiens) (UniProt P48051+P48549). Description: GIRK1/2 thallium flux modulators, retest, confirmation, cell-based, HEK293 rmGlu8/hGIRK1/2, FluoZin-2 (AID 623911). The settings on record: HEK293 rmGlu8/hGIRK1/2, thallium flux FluoZin-2; actives lie on both sides; glutamate co-added at its EC20 level.
Chain of G protein-activated inward rectifier potassium channel 2 (Homo sapiens) + G protein-activated inward rectifier potassium channel 1 (Homo sapiens) (P48051 whole entry, looked up): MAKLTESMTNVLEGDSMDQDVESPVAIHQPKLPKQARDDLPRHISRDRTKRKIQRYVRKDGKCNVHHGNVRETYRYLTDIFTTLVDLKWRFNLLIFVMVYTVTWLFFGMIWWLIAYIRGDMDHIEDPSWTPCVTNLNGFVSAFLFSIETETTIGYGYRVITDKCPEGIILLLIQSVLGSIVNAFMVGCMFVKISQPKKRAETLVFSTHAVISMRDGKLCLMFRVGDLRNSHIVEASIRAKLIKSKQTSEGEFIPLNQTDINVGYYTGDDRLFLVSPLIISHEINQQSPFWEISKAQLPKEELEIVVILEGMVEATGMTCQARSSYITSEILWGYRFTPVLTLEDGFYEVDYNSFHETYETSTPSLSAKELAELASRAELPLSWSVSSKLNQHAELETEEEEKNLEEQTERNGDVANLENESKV
Chain of G protein-activated inward rectifier potassium channel 2 (Homo sapiens) + G protein-activated inward rectifier potassium channel 1 (Homo sapiens) (P48549 whole entry, looked up): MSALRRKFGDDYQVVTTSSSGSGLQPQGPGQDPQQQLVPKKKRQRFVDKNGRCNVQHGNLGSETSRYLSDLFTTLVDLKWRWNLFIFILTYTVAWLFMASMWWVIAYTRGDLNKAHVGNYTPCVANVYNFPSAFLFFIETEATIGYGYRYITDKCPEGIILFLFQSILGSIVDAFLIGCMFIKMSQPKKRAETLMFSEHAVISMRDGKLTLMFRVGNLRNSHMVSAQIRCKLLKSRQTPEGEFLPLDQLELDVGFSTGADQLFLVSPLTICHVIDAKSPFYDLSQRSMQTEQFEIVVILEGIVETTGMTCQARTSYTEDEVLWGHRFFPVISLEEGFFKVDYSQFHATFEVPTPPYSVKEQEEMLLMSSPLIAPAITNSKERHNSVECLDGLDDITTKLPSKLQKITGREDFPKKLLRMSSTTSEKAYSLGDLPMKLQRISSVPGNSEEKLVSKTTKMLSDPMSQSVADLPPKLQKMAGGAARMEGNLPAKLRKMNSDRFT
As for `O=C(Nc1nc(-c2ccccn2)cs1)c1ccc(Br)s1`, the manual score is 0 (inactive).

`COc1ccc(C(=S)Nc2ccc(N(C)C)cc2)cc1`: the manual score is 0 (inactive).

`O=C(Nc1nnc(-c2cccs2)o1)c1cccc(Oc2ccccc2)c1`: the manual score is 1 (active).

As to `COc1ccccc1Nc1ccc(Nc2ccccc2OC)nn1`, the manual score is 1 (active).

Consider `CCCCn1c(NC(=O)c2ccccc2Cl)c(C#N)c2nc3ccccc3nc21`, for which the manual score was -0.5 (inactive).

As for `Cc1cs/c(=N\N=C\c2cccc([N+](=O)[O-])c2)n1Cc1ccco1`, the manual score is 0 (inactive).

Turning to `COc1cc(OC)cc(-c2nnc(Nc3nc4c(F)cccc4s3)o2)c1`, the manual score is 0 (inactive).

Consider `Cc1ccc(NC(=O)c2ccc(COc3ccc4c(c3)CCC4)cc2)c(C)c1`, for which the manual score was 0 (inactive).

`C=CCn1c(N)c(C(=O)OC(C)(C)C)c2nc3ccccc3nc21`: the manual score is 0 (inactive).

Take `CCCn1c(=N)c(C(=O)NCc2ccc3c(c2)OCO3)cc2c(=O)n3cccc(C)c3nc21`: the manual score was -1 (active).

As to `O=c1sc(N2CCN(c3ccccc3F)CC2)nc2ccsc12`, the manual score was 0 (inactive).

`Cn1c(NCc2cccc(Br)c2)nc2ccccc21`: the manual score is -1 (active).

On to `CNC(=S)SCCOc1ccc(C)cc1`, for which the manual score was 3 (inactive).

For the compound `CC1CCC/C(=N\NC(=O)COc2ccc(Cl)cc2Cl)C1` (stereo not given), the manual score was 1 (active).

Consider `COc1cccc(-c2nnc(Nc3nc4c(F)cccc4s3)o2)c1`, for which the manual score was 1 (active).

For the compound `O=C(Nc1nnc(-c2ccc3c(c2)CCCC3)o1)c1ccccc1Cl`, the manual score was 1 (active).

On to `CCCCCCc1cc2cc(C(=O)NC)c(=N)oc2cc1O`, for which the manual score was 3 (inactive).

Turning to `O=C(CN1C(=O)/C(=C/c2ccccc2F)Oc2ccccc21)N1CCN(c2ccccn2)CC1`, the manual score was 0 (inactive).

`O=C(Nc1nnc(-c2ccccc2Cl)o1)c1nc2ccccc2s1`: the manual score was 1 (active).

Regarding `O=c1c2ccccc2nc(-c2cccc(Cl)c2)n1O`, the manual score is 1 (active).

Turning to `Cc1cccc(NC(=S)N2CCC(C(=O)c3ccc(F)cc3)CC2)c1C`, the manual score is 0 (inactive).

With `CCOc1ccccc1N1CCN(C(=S)NC(=O)C23CC4CC(CC(C4)C2)C3)CC1`, the manual score was 0 (inactive).

Consider `O=C(OCCN1C(=O)c2cccc3c(N4CCOCC4)ccc(c23)C1=O)c1cccc(Cl)c1`, for which the manual score was 3 (inactive).

For `Oc1c(N=Nc2ccccn2)ccc2ccccc12`, the manual score is 1 (active).

Consider `CC(C)OCCCn1c(=S)[nH]c2cc3c(cc2c1=O)OCO3`, for which the manual score is 1 (active).

In the case of `CCCOc1ccc(NCC(=O)Nc2ccc(C)cc2C)cc1`, the manual score is 0 (inactive).

In the case of `COc1ccc(CNC(=O)C(C#N)c2nc3ccccc3nc2N2CCCC2)cc1` (stereo not given), the manual score is 3 (inactive).

In the case of `C#CCSc1nnc(-c2cccc3ccccc23)o1`, the manual score was 0 (inactive).

Regarding `N#Cc1ccc(-c2csc(NC3=NCCCCC3)n2)cc1`, the manual score was -1 (active).

With `N#CC1=C(N)SC(N)=C(C#N)C1CCc1ccccc1`, the manual score is 0 (inactive).

In the case of `O=S(=O)(Nc1cc(Sc2cccc3cccnc23)c(O)c2ccccc12)c1ccc(F)cc1`, the manual score is 0 (inactive).

Turning to `CC(C)NS(=O)(=O)c1ccc(OCC(=O)Nc2ccc3c(c2)OCO3)c(Cl)c1`, the manual score was 0 (inactive).

Turning to `O=C(Cc1ccccc1)N/N=C/c1cccn1-c1ccc([N+](=O)[O-])cc1`, the manual score is 1 (active).

As for `Cc1ccc(NC2CC(=O)N(CCc3ccccc3)C2=O)cc1` (stereo not given), the manual score is 0 (inactive).

For the compound `Cc1cc(C)c2nc(SCC(=O)NCCC3=CCCCC3)cc(C)c2c1`, the manual score is 1 (active).

On to `CCOC(=O)C1=C(O)C(=O)N(c2ccc(S(N)(=O)=O)cc2)C1c1ccccc1` (stereo not given), for which the manual score was 0 (inactive).

For `Cc1nc2ccc(NS(=O)(=O)c3ccc4c(c3)OCCO4)cc2s1`, the manual score was 0 (inactive).

Regarding `CC(C)(C)c1csc(NC(=O)c2ccc3nccnc3c2)n1`, the manual score was 0 (inactive).

For `CCN(CC)C(=S)NC(=O)c1ccc(Cl)cc1Cl`, the manual score was 1 (active).

As for `CCCN1C(=O)/C(=C/c2ccc(C)s2)NC1=S`, the manual score was 1 (active).

`CCOc1cc(C(=O)NCc2ccncc2)cc(OCC)c1OCC`: the manual score is 0 (inactive).

With `CCSc1nnc(NC(=O)c2nn(C(C)C)c(=O)c3ccccc23)s1`, the manual score is 0 (inactive).

As to `COCCCN1C(=O)C(=O)/C(=C(/O)c2ccc(C)cc2)C1c1ccccc1` (stereo not given), the manual score was 0 (inactive).

Turning to `Cc1ccccc1C(=O)NC(=S)Nc1ccc(Oc2ccc(Cl)cc2)cc1`, the manual score was 0 (inactive).

Consider `Cc1ccc(C(=O)NC2(C(F)(F)F)N=C3SCCN3C2=O)cc1` (stereo not given), for which the manual score was 0 (inactive).

As to `O=C1OCCC1Sc1nc2cc(Cl)ccc2n1Cc1ccccc1` (stereo not given), the manual score is 0 (inactive).

`S=c1nn[nH]n1C12CC3CC(CC(C3)C1)C2`: the manual score was 1 (active).

Turning to `S=C(Nc1cccc(Cl)c1)Nc1ccccc1Oc1ccccc1`, the manual score was 1 (active).

As for `Cc1ccc(C(=O)N/N=C/C2=Cc3ccccc3OC2C)cc1` (stereo not given), the manual score was 0 (inactive).

In the case of `COC(=O)c1cccc(NC(=S)Nc2cccc(Cl)c2Cl)c1`, the manual score was 0 (inactive).

Take `Cc1ccc(C)c(N=C2CCCN2Cc2ccccc2)c1C#N`: the manual score is -1 (active).

Turning to `S=C(NN=C1CCCCCC1)Nc1ccc(Cl)cc1`, the manual score was 0.5 (inactive).

As for `O=C(Nc1nnc(-c2ccccc2Cl)o1)c1ccc(S(=O)(=O)N2CCCCCC2)cc1`, the manual score is 1 (active).

Regarding `CC(=O)c1cccc(NC(=O)C2CCCN2S(=O)(=O)c2cccc3cccnc23)c1` (stereo not given), the manual score is 0 (inactive).

On to `Cc1cccc(OCC(O)CN2C(C)(C)CC(O)CC2(C)C)c1` (stereo not given), for which the manual score was 0 (inactive).

Regarding `Cc1ccc(NC(=O)COc2cccnc2[N+](=O)[O-])cc1S(=O)(=O)N1CCCCC1`, the manual score is 1 (active).

`O=C(NNC(=O)c1cccnc1SCc1cccc([N+](=O)[O-])c1)c1cccnc1`: the manual score was 0 (inactive).

For `O=C(Nc1nnc(-c2ccc(Cl)cc2)o1)c1cccc(N2C(=O)CCC2=O)c1`, the manual score is -1 (active).

As to `Cc1noc(C)c1CSc1nc2ccccc2c(=O)n1-c1ccc(F)cc1F`, the manual score is 0 (inactive).

On to `CC(=O)c1cccc(NC(=S)NC(=O)c2cccc(Cl)c2)c1`, for which the manual score is 1 (active).

Turning to `COC(=O)C(CC(C)C)NC(=O)c1ccc([N+](=O)[O-])c(C)c1` (stereo not given), the manual score was 0 (inactive).

As to `CC(Oc1ccc(Cl)cc1)C(=O)NNC(=S)NC(=O)c1ccco1` (stereo not given), the manual score is 1 (active).

`CC1CCCCN1CCCn1c(=S)[nH]c2ccccc2c1=O` (stereo not given): the manual score was 0 (inactive).

In the case of `Cc1ccc(OCC(=O)NNC(=O)C(=O)NC(C)(C)C)cc1`, the manual score was 1 (active).

For `CCN(Cc1ccccc1)C(c1ccccn1)c1nnnn1C1CCCCC1` (stereo not given), the manual score is -1 (active).

For the compound `Cc1cc(C(F)(F)F)c2c(=O)[nH]c(=O)n(Cc3ccccc3)c2n1`, the manual score is 0 (inactive).

For `O=C(CSCCO)Nc1ccccc1`, the manual score is 0 (inactive).

For the compound `O=C(N/N=C/c1ccc2cccc(OCc3ccccc3)c2n1)c1ccc(Br)cc1`, the manual score is 0.5 (inactive).

`Cc1ccccc1Nc1nc2nonc2nc1N1CCOCC1`: the manual score is 0 (inactive).

Regarding `O=C(Nc1ccc(Br)cc1)C1CCC(=O)N1Cc1ccccc1Cl` (stereo not given), the manual score is 0 (inactive).

`CC(C)(C)CC(=O)Nc1ccc(C(N)=O)cc1`: the manual score is 0 (inactive).

For `Cc1ccc(C)c(NC(=S)NNC(=O)c2csc3c2CCCC3)c1`, the manual score was 1 (active).

As to `CCCCn1nc(C(=O)N2CCc3ccccc32)c2ccccc2c1=O`, the manual score is -1 (active).

With `Cc1[nH]n(-c2ccccc2)c(=O)c1N=Nc1nccs1`, the manual score was 1 (active).

On to `CCCn1c(=O)c2ccccc2n2c(SCC(=O)N3CCc4ccccc4C3)nnc12`, for which the manual score is -1 (active).

For `C=C(C)C1CC=C(C)/C(=N/NC(=O)COc2cccc(C)c2)C1` (stereo not given), the manual score was 1 (active).

Consider `O=C(c1ccc2c(=O)n(C3CCCC3)c(=S)[nH]c2c1)N1CCc2ccccc21`, for which the manual score is 0 (inactive).

For the compound `CC(=O)Nc1ccc(SCC(=O)c2cc(C)n(-c3ccccc3F)c2C)cc1`, the manual score is 0 (inactive).

Regarding `S=C(NN=C1C2CC3CC(C2)CC1C3)Nc1ccccc1`, the manual score is 0 (inactive).

Take `Cc1ccc(OCC(=O)N/N=C\c2ccc(-c3cccc(C(=O)O)c3)o2)c(C)c1`: the manual score was 0 (inactive).

Turning to `O=C(CSc1nnc2ccccn12)Nc1nsc(-c2ccccc2)n1`, the manual score was 0 (inactive).

For `O=C1/C(=C/c2ccc(N3CCCC3)cc2)NC(=S)N1C1CC1`, the manual score is 3 (inactive).

As for `CCNS(=O)(=O)c1cc(S(C)(=O)=O)ccc1Cl`, the manual score is 0 (inactive).

On to `CCOc1ccc(Nc2ncnc(N)n2)cc1`, for which the manual score is 1.5 (inactive).

On to `CN(C)/C=C/C(=O)/C=C/c1cn(-c2ncc(C(F)(F)F)cc2Cl)c2ccccc12`, for which the manual score was 0 (inactive).

For the compound `CCOC(=O)C1=C(C)NC2=C(C(=O)CC(c3ccc(OC)c(OC)c3)C2)C1c1ccc(C)o1` (stereo not given), the manual score was 0 (inactive).

Regarding `CCCCCc1nnc(NC(=O)Cc2cccs2)s1`, the manual score was 0 (inactive).

With `COc1ccc(N2CCCn3c2nc2c3c(=O)n(Cc3ccccc3F)c(=O)n2C)c(OC)c1`, the manual score was -1 (active).

Take `CCOC(=O)c1c(-c2ccc(C)o2)csc1NC(=S)NC(=O)N(C)C`: the manual score was 1 (active).

Take `Cn1c(=O)c(NCCc2ccccc2)c2c3c(cccc31)C(=O)c1ccccc1-2`: the manual score is 3 (inactive).

On to `Fc1ccc(/C=N/NC(=S)Nc2ccc(Cl)cc2)cc1F`, for which the manual score was 0 (inactive).

Regarding `C/C(CC(C)(C)C1CCCCC1)=N\NC(N)=S`, the manual score is 0 (inactive).

With `CCCCc1ccc(NC(=S)Nc2cccnc2)cc1`, the manual score was 1 (active).

In the case of `CCN(CC)c1ccc(/C=C2/C(=O)c3ccc(C(=O)O)cc3C2=O)cc1`, the manual score was 3 (inactive).

For `CON(c1nc(Cl)nc(N(C)C)n1)S(=O)(=O)c1ccccc1Cl`, the manual score is -1 (active).

Turning to `CC(C)CCn1c(S(=O)(=O)O)nc2ccccc21`, the manual score is 0 (inactive).

Consider `CN(C)Cc1c(O)ccc2occ(C(O)c3ccccc3)c12` (stereo not given), for which the manual score was -1 (active).

Take `O=C(CCS(=O)NCc1ccccc1)NCc1ccccc1` (stereo not given): the manual score was 0 (inactive).

Take `O=c1c(O)c(-c2cccs2)oc2ccccc12`: the manual score is 3 (inactive).

`C#CC(CO)N(CCN(Cc1ccccc1)C(C#C)CO)Cc1ccccc1` (stereo not given): the manual score is -1 (active).

For the compound `CC(C)(C)C(=O)/C=c1\[nH]c(=O)/c(=C\c2ccc(F)cc2)s1`, the manual score was 0 (inactive).

Turning to `CC12CN(Cc3ccccc3)CC(C)(CN(Cc3ccccc3)C1)C2=NO`, the manual score was -1 (active).

For `CCN(CC)c1cnn(C/C(=N\OC)c2ccc(Cl)cc2)c(=O)c1Br`, the manual score was -1 (active).

As to `CCn1c(=NC(=O)CSC(C)=O)sc2ccccc21`, the manual score was 0 (inactive).

As to `CC(C)n1c(-c2ccc(C(C)(C)C)cc2)n[nH]c1=S`, the manual score was 0 (inactive).
